# Test results reported in paper PMC5540273 (PLoS ONE, 2017).
# Columns and labels:
# Conditions in all cases: concentration: 1 μM, replicates: in singlicate; n = 1
# TSSK1B = test system: TSSK1B
# TSSK3 = test system: TSSK3
# TTK = test system: TTK
# TXK = test system: TXK
# [1] = test system: TYK2(JH1domain-catalytic)
# [2] = test system: TYK2(JH2domain-pseudokinase)
# TYRO3 = test system: TYRO3
# ULK1 = test system: ULK1
# ULK2 = test system: ULK2
# ULK3 = test system: ULK3
# VEGFR2 = test system: T1, VEGFR2
# T1 construct: gene KDR
# VPS34 = test system: T2, VPS34
# T2 construct: gene PIK3C3
# VRK2 = test system: VRK2
# WEE1 = test system: WEE1
# WEE2 = test system: WEE2
# WNK1 = test system: WNK1
# WNK2 = test system: WNK2
# WNK3 = test system: WNK3
# WNK4 = test system: WNK4
# YANK1 = test system: T3, YANK1
# T3 construct: gene STK32A
# 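Further: KINOMEscan kinase panel screen.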
Structure (SMILES),%Inh (TSSK1B),%Inh (TSSK3),%Inh (TTK),%Inh (TXK),%Inh [1],%Inh [2],%Inh (TYRO3),%Inh (ULK1),%Inh (ULK2),%Inh (ULK3),%Inh (VEGFR2),%Inh (VPS34),%Inh (VRK2),%Inh (WEE1),%Inh (WEE2),%Inh (WNK1),%Inh (WNK2),%Inh (WNK3),%Inh (WNK4),%Inh (YANK1)
Cn1cnc2c(N)ncnc21 [SKF-97623],0%,0%,0%,0%,0%,0%,0%,0%,0%,0%,100%,0%,96.8%,0%,29%,0%,8%,0%,0%,0%
CNc1nc(-c2ccc3c(N)n[nH]c3c2)cc(N2C[C@@H](C(=O)NC3CCCCC3)OC[C@H]2C)n1 [GSK2375584],0%,23%,7%,0%,0%,12%,0%,0%,0%,0%,17%,0%,43%,29%,3%,5%,25%,28%,41%,7%
CNc1nc(-c2ccc3c(N)n[nH]c3c2)cc(N2C[C@@H](C(=O)Nc3ccccc3)CC[C@H]2C)n1 [GSK2298859],0%,6%,21%,10%,22%,13%,0%,0%,0%,0%,0%,7%,0%,9%,0%,0%,0%,33%,29%,46%
Cc1ccc(NC(=O)c2ccc(Cl)cc2)cc1-c1ccc(C(=O)Nc2ccncc2)cc1 [GSK1398467],18%,6%,0%,8%,0%,17%,0%,0%,0%,0%,0%,0%,27%,0%,8%,0%,0%,31%,22%,2%
COc1ccc(CSc2nnc(-c3ccc4nccn4c3)o2)cc1C(F)(F)F,0%,1%,64%,6%,8%,5%,3%,0%,4%,0%,10%,7%,7%,9%,0%,0%,0%,0%,2%,20%
c1ccc(-c2ccnc3[nH]ccc23)cc1 [SB-693578],28%,2%,6%,28%,63%,73%,0%,33%,0%,33%,32%,0%,27%,10%,23%,0%,11%,48%,37%,0%
COc1ccc(Nc2nccc(N3CCC(NC(=O)c4cc5ccccc5s4)C3)n2)cc1 (stereo not shown) [GSK1379738],0%,19%,0%,67%,9%,26%,0%,5%,0%,14%,0%,0%,0%,10%,0%,14%,11%,34%,24%,0%
Fc1ccc(-c2nn3cccc(F)c3c2-c2ccncc2)cc1 [GW475620],0%,14%,14%,5%,22%,9%,0%,12%,0%,12%,1%,15%,22%,0%,5%,5%,20%,5%,9%,28%
NS(=O)(=O)c1cccc(N/C=C2\C(=O)Nc3ccc(S(=O)(=O)Cc4c(Cl)cccc4Cl)cc32)c1 [GSK398099],21%,14%,0%,6%,30%,27%,0%,13%,4%,19%,0%,0%,0%,10%,20%,20%,8%,0%,0%,1%
CS(=O)(=O)Cc1ccc(Nc2nccc(-c3c(-c4cccc(NC(=O)C5CCCCC5)c4)nn4ncccc34)n2)cc1 [GSK350559],14%,8%,0%,17%,0%,12%,18%,5%,20%,18%,29%,0%,49%,0%,0%,0%,14%,0%,44%,26%
COc1cc2ncnc(Nc3cccc(Br)c3)c2cc1OC.Cl [GI230329],0%,16%,0%,4%,,23%,3%,9%,0%,17%,0%,41%,24%,2%,6%,0%,0%,41%,16%,56%
COc1ccc(Nc2nccc(NCCNC(=O)Nc3cc(C)ccc3C)n2)cc1 [GSK1379899],0%,7%,0%,15%,17%,0%,0%,28%,0%,0%,2%,4%,0%,0%,0%,0%,10%,0%,0%,0%
CC(=O)c1c(C)c2cnc(Nc3ccc(N4CCNCC4)cn3)nc2n(C2CCCC2)c1=O,0%,0%,92.1%,5%,0%,0%,0%,0%,45%,0%,6%,0%,0%,0%,0%,0%,0%,0%,0%,16%
O=C(Nc1n[nH]c2nc(-c3cccs3)c(Br)cc12)C1CCCC1 [SB-743341],24%,0%,37%,7%,0%,7%,1%,26%,32%,0%,28%,0%,0%,0%,22%,0%,5%,0%,3%,24%
O=C1NC(=O)C(c2ccc(Cl)cc2)=C1Nc1ccc(O)cc1 [SB-340867],0%,0%,100%,18%,0%,0%,0%,0%,0%,10%,0%,2%,0%,0%,0%,0%,48%,0%,0%,0%
Cc1ccc(NC(=O)Nc2ccccc2F)cc1-c1ccc(C(=O)Nc2ccncc2)cc1 [GSK1398477],3%,11%,22%,8%,0%,0%,9%,8%,0%,0%,0%,11%,0%,26%,12%,2%,0%,0%,0%,5%

Structure (SMILES),%Inh (TSSK1B),%Inh (TSSK3),%Inh (TTK),%Inh (TXK),%Inh [1],%Inh [2],%Inh (TYRO3),%Inh (ULK1),%Inh (ULK2),%Inh (ULK3),%Inh (VEGFR2),%Inh (VPS34),%Inh (VRK2),%Inh (WEE1),%Inh (WEE2),%Inh (WNK1),%Inh (WNK2),%Inh (WNK3),%Inh (WNK4),%Inh (YANK1)
COc1ccc2cc(-c3nc(-c4ccccc4C(C)C)[nH]c3-c3ccncc3)ccc2c1 [SB-660566],54%,31%,0%,35%,7%,27%,0%,19%,0%,14%,0%,0%,0%,12%,15%,10%,14%,42%,0%,16%
Nc1ncnc2occ(-c3ccc4c(c3)CCN4C(=O)Cc3cc(F)ccc3F)c12 [GSK2645446],0%,4%,0%,0%,2%,3%,0%,0%,0%,0%,0%,0%,0%,0%,13%,1%,14%,38%,60%,0%
O=C(Nc1n[nH]c2nc(-c3cccs3)c(Br)cc12)C1CC1 [SB-735297],0%,0%,0%,22%,9%,0%,12%,0%,6%,3%,0%,6%,0%,0%,0%,0%,0%,0%,29%,0%
Nc1cccc(-c2ccc3c(N)n[nH]c3c2)n1 [GSK2192730],0%,10%,6%,17%,12%,17%,0%,5%,0%,18%,19%,1%,0%,0%,0%,23%,0%,0%,0%,5%
CS(=O)(=O)CCNCc1nc(-c2ccc3ncnc(Nc4ccc5c(cnn5Cc5ccccc5)c4)c3c2)cs1.Cl.Cl [GW569716],0%,1%,3%,3%,22%,57%,0%,0%,0%,0%,0%,0%,16%,0%,5%,5%,3%,0%,62%,3%
CCCCc1nn2ncccc2c1-c1ccnc(NC2CC2)n1 [GW684374],0%,9%,0%,0%,6%,32%,0%,0%,0%,0%,0%,0%,4%,34%,0%,3%,15%,26%,14%,6%
Cc1cnc(N)c(/C=C/c2cncc(C(=O)NCCc3ccc(Cl)cc3Cl)c2)c1.Cl [GSK190937],6%,0%,0%,4%,0%,9%,0%,0%,0%,0%,0%,0%,26%,5%,0%,3%,4%,30%,4%,0%
COc1ccc(Nc2nccc(N3CCC(NC(=O)C(C)c4ccc(Cl)cc4)CC3)n2)cc1 (stereo not shown) [GSK1379812],0%,53%,0%,0%,0%,0%,0%,0%,0%,0%,1%,0%,0%,31%,0%,0%,0%,47%,19%,10%
Cn1cncc1-c1cc2c(Nc3ccc(OCc4ccccc4)cc3)ncnc2cn1 [GW281179],18%,10%,7%,21%,96.8%,27%,0%,0%,0%,0%,0%,0%,0%,2%,0%,7%,7%,25%,14%,0%
COc1nccc(-c2c(-c3ccc(F)cc3)ncn2CCCN2CCOCC2)n1 [SB-282852],0%,50%,0%,6%,13%,25%,0%,0%,33%,12%,1%,21%,77%,0%,52%,11%,14%,0%,0%,0%
COC(=O)c1cccc(NC(=O)NC2CCN(c3ccnc(Nc4ccc(F)cc4)n3)C2)c1 (stereo not shown) [GSK1379725],0%,3%,0%,0%,0%,23%,0%,15%,0%,12%,0%,0%,0%,16%,5%,0%,18%,27%,0%,0%
COc1ccc(Nc2nccc(-c3ccc(NC(=O)c4cc5cc(F)ccc5[nH]4)cc3)n2)cc1 [GSK1229496],0%,22%,0%,0%,23%,0%,0%,0%,0%,8%,0%,2%,0%,7%,0%,0%,14%,18%,51%,0%
Cn1cncc1C(=O)NC1CCN(c2ccnc(Nc3ccc(F)cc3)n2)C1 (stereo not shown) [GSK1379717],6%,0%,0%,100%,13%,20%,0%,6%,0%,17%,17%,0%,0%,7%,0%,12%,0%,22%,0%,3%
Cc1c(Cn2c3ccccc3n3c(=O)cc(N4CCOCC4)nc23)cccc1C(F)(F)F [GSK2306394],3%,0%,27%,0%,26%,0%,0%,21%,0%,7%,0%,80%,0%,0%,3%,2%,23%,0%,0%,0%
COc1ccc(-c2coc3ccc(-c4nnc(C)o4)cc23)cc1,0%,0%,0%,0%,0%,0%,0%,0%,0%,0%,0%,0%,0%,0%,4%,0%,32%,0%,0%,0%
